# Values joined by “and” are separate entries in the source; they are usually repeats but may differ in a detail not shown here. Equal values may be shown once. Inconclusive results are not listed. Active and inactive are the calls of the source. How the source made its calls, unless noted: active means hit-call score of the fitted dose curve at least 0.9, where 1 is the maximum; inconclusive means response in the unintended direction; inactive means score below 0.9.
# Legend:
# [1] = TOX21_p53_BLA_p2_viability: Viability Assessment in the Tox21 HCT-116 p53 Agonism Beta-lactamase Assay, Phase 2 (AID 2283591);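 further: actives lower the ATP signal meaning cytotoxicity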
# Summary of the method: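 HCT-116 p53-bla cells (4000/well) rested 5 h at 37C, then received compounds in DMSO (217-fold dilution) for 16 h at 37C, 5% CO2. After the CCF4 read, CellTiter-Glo was added; ATP luminescence was read after 30 min at room temperature.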
# [2] = target: Cellular tumor antigen p53 (Homo sapiens) (UniProt P04637); assay: TOX21_p53_BLA_p2_ratio: Tox21 HCT-116 p53 Agonism Beta-lactamase Assay, Ratio, Phase 2 (AID 2283592)
# Chain of Cellular tumor antigen p53 (Homo sapiens) (P04637 whole entry, looked up): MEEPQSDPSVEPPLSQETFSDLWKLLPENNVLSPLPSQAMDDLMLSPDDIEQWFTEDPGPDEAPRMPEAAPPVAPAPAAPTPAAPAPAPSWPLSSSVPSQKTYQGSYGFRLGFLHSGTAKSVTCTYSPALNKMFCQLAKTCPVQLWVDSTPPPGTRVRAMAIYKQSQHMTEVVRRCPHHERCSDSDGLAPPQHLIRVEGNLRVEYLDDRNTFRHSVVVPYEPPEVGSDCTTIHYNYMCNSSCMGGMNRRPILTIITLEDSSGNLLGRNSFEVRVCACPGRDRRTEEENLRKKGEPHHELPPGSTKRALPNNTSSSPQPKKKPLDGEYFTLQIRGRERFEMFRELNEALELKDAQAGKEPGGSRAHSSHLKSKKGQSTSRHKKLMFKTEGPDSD
# Summary of the method: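 An inducible beta-lactamase reporter in HCT116 cells signals p53 pathway activation. After 16 h chemical exposure at 37C, cells load CCF4-AM substrate for 2 h at room temperature; activity is the cleaved/uncleaved emission ratio relative to DMSO.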
# [3] = TOX21_p53_BLA_p3_viability: Viability Assessment in the Tox21 HCT-116 p53 Agonism Beta-lactamase Assay, Phase 3 (AID 2283593);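 further: cells exposed to compound for 16 h before reading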
# Summary of the method: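 HCT-116 cells (4000/well) rested 5 h at 37C, then got DMSO compounds by pin tool (217-fold dilution) for 16 h at 37C, 5% CO2. After the bla read, CellTiter-Glo was added and luminescence read at 30 min, room temperature.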
# [4] = target: Cellular tumor antigen p53 (Homo sapiens) (UniProt P04637); assay: TOX21_p53_BLA_p3_ratio: Tox21 HCT-116 p53 Agonism Beta-lactamase Assay, Ratio, Phase 3 (AID 2283596)
# Summary of the method: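 HCT116 p53-bla cells (4000/well) given compound in DMSO (217-fold dilution) after 5 h, incubated 16 h at 37C. CCF4-AM substrate 2 h at room temperature; 460/530 nm emission ratio, gain fitted against DMSO.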
# [5] = target: Cellular tumor antigen p53 (Homo sapiens) (UniProt P04637); assay: TOX21_p53_BLA_p5_ratio: Tox21 HCT-116 p53 Agonism Beta-lactamase Assay, Ratio, Phase 5 (AID 2283599)
# Summary of the method: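 HCT-116 cells carrying a p53-inducible beta-lactamase reporter were seeded at 4000 cells/well and dosed after 5 h with compound in DMSO (217-fold dilution). After 16 h at 37C, CCF4-AM substrate was added for 2 h, and the 460/530 nm emission ratio was scored as gain-of-signal versus DMSO.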
# [6] = TOX21_p53_BLA_p5_viability: Viability Assessment in the Tox21 HCT-116 p53 Agonism Beta-lactamase Assay, Phase 5 (AID 2283600)
# Summary of the method: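 Counter-readout for cytotoxicity: ATP-dependent luminescence from CellTiter-Glo, read in the beta-lactamase wells after 30 min at RT, following a 16 h compound exposure at 37C.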
# [7] = target: Cellular tumor antigen p53 (Homo sapiens) (UniProt P04637); assay: TOX21_p53_BLA_p4_ratio: Tox21 HCT-116 p53 Agonism Beta-lactamase Assay, Ratio, Phase 4 (AID 2283601)
# Summary of the method: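 HCT116 cells carrying an inducible beta-lactamase reporter were plated at 4000 cells/well, rested 5 h, then exposed to compounds in DMSO (217-fold dilution) for 16 h at 37C. CCF4-AM substrate was loaded 2 h at room temperature; 460/530 nm emission ratio scored gain-of-signal versus DMSO.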
# [8] = ACEA_ER_AUC_viability: ACEA Biosciences xCELLigence Real-Time Cell Analysis on Estrogen Receptor Agonism for Viability (AID 2283782);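 further: continuous compound exposure with impedance area under curve over 80 h; hit means loss of impedance signal meaning reduced cell growth or viability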
# Summary of the method: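 T-47D human breast cells in phenol red-free RPMI1640 with 10% charcoal-stripped FBS were dosed with an 8-point 1:4 dilution series from 100 uM top final concentration, in duplicate. Impedance-based growth was followed for 80 h; AUC analysed versus DMSO.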
# [9] = target: Thyroid hormone receptor alpha (Rattus norvegicus) + Thyroid hormone receptor beta (Rattus norvegicus) (UniProt P18113+P63059); assay: TOX21_TR_LUC_GH3_Agonist_Followup: Tox21 GH3 Thyroid Hormone Receptor Agonism Luciferase Follow-Up Assay (AID 2283939)
# Chain of Thyroid hormone receptor alpha (Rattus norvegicus) + Thyroid hormone receptor beta (Rattus norvegicus) (P63059 whole entry, looked up): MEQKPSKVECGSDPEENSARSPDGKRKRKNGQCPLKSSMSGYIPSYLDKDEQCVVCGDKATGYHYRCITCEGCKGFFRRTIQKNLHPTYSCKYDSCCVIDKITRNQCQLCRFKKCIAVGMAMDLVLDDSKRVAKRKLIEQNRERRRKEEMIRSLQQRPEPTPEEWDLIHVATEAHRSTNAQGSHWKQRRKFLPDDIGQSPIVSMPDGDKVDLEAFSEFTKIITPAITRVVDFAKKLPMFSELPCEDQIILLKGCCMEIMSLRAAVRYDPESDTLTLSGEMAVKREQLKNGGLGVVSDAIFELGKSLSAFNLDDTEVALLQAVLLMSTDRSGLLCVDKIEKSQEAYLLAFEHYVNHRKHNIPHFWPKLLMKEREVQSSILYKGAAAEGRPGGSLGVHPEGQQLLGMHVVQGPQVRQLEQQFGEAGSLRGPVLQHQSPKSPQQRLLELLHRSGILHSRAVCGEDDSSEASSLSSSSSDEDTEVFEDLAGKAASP
# Chain of Thyroid hormone receptor alpha (Rattus norvegicus) + Thyroid hormone receptor beta (Rattus norvegicus) (P18113 whole entry, looked up): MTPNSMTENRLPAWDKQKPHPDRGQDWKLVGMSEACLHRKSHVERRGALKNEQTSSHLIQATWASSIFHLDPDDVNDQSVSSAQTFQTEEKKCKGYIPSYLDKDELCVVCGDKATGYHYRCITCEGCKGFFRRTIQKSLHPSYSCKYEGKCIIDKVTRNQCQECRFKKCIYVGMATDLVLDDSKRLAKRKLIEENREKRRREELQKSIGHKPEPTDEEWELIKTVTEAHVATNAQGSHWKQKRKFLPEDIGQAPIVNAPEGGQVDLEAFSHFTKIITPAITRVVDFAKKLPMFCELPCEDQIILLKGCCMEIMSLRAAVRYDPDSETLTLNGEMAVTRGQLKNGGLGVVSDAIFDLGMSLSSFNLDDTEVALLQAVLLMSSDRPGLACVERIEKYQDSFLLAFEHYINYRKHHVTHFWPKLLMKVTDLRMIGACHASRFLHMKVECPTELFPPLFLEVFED
# Summary of the method: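 Rat GH3 cells (1,500/well) in serum-free assay medium, treated with 15-point series, 92 uM to 5 nM final, for 24 h at 37C. Luciferase via ONE-Glo luminescence; gain of signal fitted against DMSO, T3 positive control.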
# [10] = target: THRA (gene 7067) (UniProt P10827); assay: TOX21_TRA_COA_Agonist_Followup_ratio: Tox21 Thyroid Hormone Receptor alpha Agonism through Coactivator Recruitment Follow-Up Assay, Ratio (AID 2283948; active means hit-call score of the fitted dose curve at least 0.9, where 1 is the maximum; inactive means score below 0.9)
# Chain of THRA (gene 7067) (P10827 whole entry, looked up, the tested form may be a part): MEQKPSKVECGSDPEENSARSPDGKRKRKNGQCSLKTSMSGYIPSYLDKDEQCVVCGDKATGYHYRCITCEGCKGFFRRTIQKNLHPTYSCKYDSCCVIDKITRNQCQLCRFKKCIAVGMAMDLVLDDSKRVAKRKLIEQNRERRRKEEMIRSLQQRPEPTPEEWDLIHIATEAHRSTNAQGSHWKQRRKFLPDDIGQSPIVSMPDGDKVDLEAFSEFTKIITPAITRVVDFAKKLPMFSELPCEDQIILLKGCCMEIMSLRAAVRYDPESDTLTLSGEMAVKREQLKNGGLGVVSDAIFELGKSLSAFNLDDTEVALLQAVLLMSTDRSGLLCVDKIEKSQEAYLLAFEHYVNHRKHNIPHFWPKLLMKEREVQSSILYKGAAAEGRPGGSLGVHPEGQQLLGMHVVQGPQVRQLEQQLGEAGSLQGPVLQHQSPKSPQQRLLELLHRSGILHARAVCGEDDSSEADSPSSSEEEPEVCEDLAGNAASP
# Summary of the method: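 First, compound was incubated with 2.5 nM GST-TRα LBD in 0.10% BSA. Next, 200 nM fluorescein-SRC-2 and 2 nM Tb-anti-GST antibody were added. Finally, the 520:495 nm ratio was normalized to DMSO and T3 controls.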
# [11] = target: THRB (gene 7068) (UniProt P10828); assay: TOX21_TRB_BLA_Agonist_Followup_ratio: Tox21 Thyroid Hormone Receptor beta Agonism Beta-lactamase (BLA) Follow-Up Assay, Ratio (AID 2283954)
# Chain of THRB (gene 7068) (P10828 whole entry, looked up, the tested form may be a part): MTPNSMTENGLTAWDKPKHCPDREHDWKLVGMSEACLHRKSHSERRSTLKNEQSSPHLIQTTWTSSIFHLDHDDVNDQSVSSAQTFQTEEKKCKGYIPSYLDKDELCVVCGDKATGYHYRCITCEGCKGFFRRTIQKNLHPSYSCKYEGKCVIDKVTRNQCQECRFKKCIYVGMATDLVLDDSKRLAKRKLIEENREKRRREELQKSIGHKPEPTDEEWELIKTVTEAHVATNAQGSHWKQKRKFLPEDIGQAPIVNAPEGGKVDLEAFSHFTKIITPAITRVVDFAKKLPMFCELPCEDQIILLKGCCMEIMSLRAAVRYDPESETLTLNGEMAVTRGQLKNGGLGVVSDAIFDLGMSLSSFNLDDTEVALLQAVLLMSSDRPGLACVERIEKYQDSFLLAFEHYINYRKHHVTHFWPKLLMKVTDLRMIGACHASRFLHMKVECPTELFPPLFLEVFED
# Summary of the method: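 Human TRβ LBD–GAL4 DBD fusion in GeneBLAzer UAS-bla HEK293T cells; 11 concentrations in triplicate, 18 h at 37°C/5% CO2, T3 as agonist control. CCF4-AM substrate 2 h at room temperature; 460:530 nm ratio fitted for gain of signal versus DMSO.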
# [12] = TOX21_TRB_BLA_Agonist_Followup_viability: Viability Assessment in the Tox21 Thyroid Hormone Receptor beta Agonism Beta-lactamase (BLA) Follow-Up Assay (AID 2283956)
# Summary of the method: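 TRb-bla HEK293T cells (GAL4-DBD/human TRb LBD) in 2% charcoal-stripped FBS medium were exposed 18 h at 37C to 11 concentrations in triplicate. CellTiter-Glo ATP luminescence was read after 30 min at room temperature, with bidirectional fitting against DMSO.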
# [13] = target: THRB (gene 7068) (UniProt P10828); assay: TOX21_TRB_COA_Agonist_Followup_ratio: Tox21 Thyroid Hormone Receptor beta Agonism through Coactivator Recruitment Follow-Up Assay, Ratio (AID 2283963; active means hit-call score of the fitted dose curve at least 0.9, where 1 is the maximum; inactive means score below 0.9)
# Summary of the method: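 GST-TRb LBD 5.0 nM + 0.10% BSA + cpd; add fluorescein-SRC-2 200 nM / Tb anti-GST Ab 2 nM; TR-FRET ex 340, em 520:495; norm DMSO 0%, T3 100%.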
# [14] = target: Retinoic acid receptor RXR-alpha (Homo sapiens) (UniProt P19793); assay: TOX21_TR_RXR_BLA_Agonist_Followup_ratio: Tox21 Thyroid Hormone Receptor beta Retinoid X Receptor alpha (RXRa) Agonism Beta-lactamase (BLA) Follow-Up Assay, Ratio (AID 2283968)
# Chain of Retinoic acid receptor RXR-alpha (Homo sapiens) (P19793 whole entry, looked up, the tested form may be a part): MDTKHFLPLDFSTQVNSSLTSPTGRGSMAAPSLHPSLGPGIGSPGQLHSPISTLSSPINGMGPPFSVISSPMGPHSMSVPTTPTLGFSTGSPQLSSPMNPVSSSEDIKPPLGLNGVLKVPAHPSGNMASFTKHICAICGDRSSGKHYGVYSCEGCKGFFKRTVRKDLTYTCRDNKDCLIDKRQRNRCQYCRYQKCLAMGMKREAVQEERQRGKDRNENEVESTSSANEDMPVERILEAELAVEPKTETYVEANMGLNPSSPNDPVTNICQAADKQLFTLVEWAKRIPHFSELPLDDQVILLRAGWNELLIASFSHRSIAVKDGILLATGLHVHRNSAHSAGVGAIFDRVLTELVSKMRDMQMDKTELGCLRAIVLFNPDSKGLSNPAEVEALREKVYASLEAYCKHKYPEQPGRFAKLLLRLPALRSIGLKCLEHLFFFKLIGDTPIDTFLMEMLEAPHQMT
# Summary of the method: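 This follow-up tests whether responses seen in the TR GH3 luciferase agonist screen are specific, using a GAL4-driven beta-lactamase reporter for RXRa in HEK293T cells. Compound exposure lasts 16 h; signal is the cleaved/uncleaved substrate ratio.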
# [15] = TOX21_TR_RXR_BLA_Agonist_Followup_viability: Viability Assessment in the Tox21 Thyroid Hormone Receptor beta Retinoid X Receptor alpha (RXRa) Agonism Beta-lactamase (BLA) Follow-Up Assay (AID 2283970)
# Summary of the method: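 In qHTS format, RXRa-bla HEK293T cells (2,500/well) received compound for 16h. ATP content was then measured with CellTiter-Glo, and responses were fitted bidirectionally relative to DMSO controls.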
# [16] = CCTE_Harrill_HTTr_Apoptosis_MCF7: CCTE's 6-hour Apoptosis Assessment for the High-Throughput Transcriptomics (HTTr) Platform, in MCF-7 cells cultured in DMEM + 10% fetal bovine serum, Harrill Lab (AID 2284011; active means hit-call score of the fitted dose curve at least 0.9, where 1 is the maximum; inactive means score below 0.9)
# Summary of the method: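 Cells are dosed with test chemicals at eight concentrations and imaged 6 hours later for caspase-3/7 activity using a green fluorogenic detection reagent. Activity is fitted in both directions against DMSO controls.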
structure (smiles),measurement,setting,value
O=[N+]([O-])C(Br)Br,outcome,[1],inactive
same,outcome,[2],inactive
same,outcome,[3],inactive
same,outcome,[4],inactive
same,outcome,[5],inactive
same,outcome,[6],inactive
same,outcome,[7],inactive
CC(C)[N+](C)(CCC(C(N)=O)(c1ccccc1)c1ccccc1)C(C)C,outcome,[1],inactive
same,outcome,[2],inactive
same,outcome,[3],inactive
same,outcome,[4],inactive
same,outcome,[5],inactive
same,outcome,[6],inactive
same,outcome,[7],inactive
Oc1cccc(Cl)c1,outcome,[1],inactive
same,outcome,[2],inactive
same,outcome,[3],inactive
same,outcome,[4],inactive
same,outcome,[5],inactive
same,outcome,[6],inactive
same,outcome,[7],inactive
CC(C)CC(C)N (centres undefined),outcome,[1],inactive
same,outcome,[2],inactive
same,outcome,[3],inactive
same,outcome,[4],inactive
same,outcome,[5],inactive
same,outcome,[7],inactive
CN(C)c1ccc(N)cc1,outcome,[1],inactive
same,AC50,[2],72 µM (active)
same,outcome,[3],inactive
same,outcome,[4],inactive
same,outcome,[5],inactive
same,outcome,[6],inactive
same,outcome,[7],inactive
ClC(Br)Br,outcome,[1],inactive
same,outcome,[2],inactive
same,outcome,[3],inactive
same,outcome,[4],inactive
same,outcome,[5],inactive
same,outcome,[6],inactive
same,outcome,[7],inactive
Clc1ccccc1-c1ccccc1Cl,outcome,[1],inactive
same,outcome,[2],inactive
same,AC50,[3],62.2 µM (active)
same,outcome,[4],inactive
same,outcome,[5],inactive
same,outcome,[7],inactive
[O]=[Cd],outcome,[1],inactive
same,outcome,[2],inactive
same,outcome,[3],inactive
same,outcome,[4],inactive
same,outcome,[5],inactive
same,outcome,[6],inactive
same,outcome,[7],inactive
C[C@@H](CO)NC(=O)[C@@H]1C=C2c3cccc4[nH]cc(c34)C[C@H]2N(C)C1,outcome,[1],inactive
same,outcome,[2],inactive
same,outcome,[3],inactive
same,outcome,[4],inactive
same,outcome,[5],inactive
same,outcome,[6],inactive
same,outcome,[7],inactive
O=[N+]([O-])/C=C/c1ccccc1,outcome,[1],inactive
same,AC50,[2],12 µM (active)
same,outcome,[3],inactive
same,outcome,[4],inactive
same,outcome,[5],inactive
same,outcome,[7],inactive
CCBr,outcome,[1],inactive
same,outcome,[2],inactive
same,outcome,[3],inactive
same,outcome,[4],inactive
same,outcome,[6],inactive
same,outcome,[7],inactive
COC(=O)C(c1ccccc1)C1CCCCN1 (centres undefined),outcome,[1],inactive
same,outcome,[2],inactive
same,outcome,[3],inactive
same,outcome,[4],inactive
same,outcome,[5],inactive
same,outcome,[7],inactive
O=C(O)CC(Cl)C(=O)O (centres undefined),outcome,[1],inactive
same,AC50,[2],57.3 µM (active)
same,outcome,[3],inactive
same,outcome,[4],inactive
same,outcome,[5],inactive
same,outcome,[6],inactive
same,outcome,[7],inactive
O=C(O)c1ccc2[nH]cc(CCCCN3CC=C(c4ccccc4)CC3)c2c1,outcome,[1],inactive
same,outcome,[2],inactive
same,outcome,[3],inactive
same,outcome,[4],inactive
same,outcome,[5],inactive
same,outcome,[7],inactive
CC[n+]1c(-c2ccccc2)c2cc(N)ccc2c2ccc(N)cc21,outcome,[1],inactive
same,AC50,[2],1.43 µM (active) and 9.38 µM (active) and 2.95 µM (active)
same,outcome,[3],inactive
same,AC50,[4],3.51 µM (active) and 14.1 µM (active) and 6.74 µM (active)
same,AC50,[5],2.77 µM (active) and 8.85 µM (active) and 4.7 µM (active)
same,outcome,[6],inactive
same,AC50,[7],1.93 µM (active) and 9.2 µM (active) and 3.86 µM (active)
C=CCc1cc(OC)c2c(c1)OCO2,outcome,[1],inactive
same,outcome,[2],inactive
same,outcome,[3],inactive
same,outcome,[4],inactive
same,outcome,[5],inactive
same,outcome,[7],inactive
CC(C)(C)NCC(O)c1ccccc1Cl (centres undefined),outcome,[1],inactive
same,outcome,[2],inactive
same,outcome,[3],inactive
same,outcome,[4],inactive
same,outcome,[5],inactive
same,outcome,[6],inactive
same,outcome,[7],inactive
CC(C)CCON=O,outcome,[1],inactive
same,outcome,[2],inactive
same,outcome,[3],inactive
same,outcome,[4],inactive
same,outcome,[5],inactive
same,outcome,[6],inactive
same,outcome,[7],inactive
CCCCC#N,outcome,[1],inactive
same,outcome,[2],inactive
same,outcome,[3],inactive
same,outcome,[4],inactive
same,outcome,[6],inactive
same,outcome,[7],inactive
O=CC(Br)(Br)Br,outcome,[1],inactive
same,AC50,[2],82.7 µM (active)
same,outcome,[3],inactive
same,outcome,[4],inactive
same,AC50,[5],29.9 µM (active)
same,outcome,[7],inactive
C1CCC2CCCCC2C1 (centres undefined),outcome,[1],inactive
same,outcome,[2],inactive
same,outcome,[3],inactive
same,outcome,[4],inactive
same,outcome,[5],inactive
same,outcome,[7],inactive
CNC(=O)ON=C(CSC)C(C)(C)C,outcome,[1],inactive
same,outcome,[2],inactive
same,outcome,[3],inactive
same,outcome,[4],inactive
same,outcome,[5],inactive
same,outcome,[6],inactive
same,outcome,[8],inactive
same,outcome,[9],inactive
same,outcome,[10],inactive
same,outcome,[11],inactive
same,outcome,[12],inactive
same,outcome,[13],inactive
same,outcome,[14],inactive
same,outcome,[15],inactive
same,outcome,[16],inactive
CC[N+](C)(CC)CCOC(=O)C(O)(c1ccccc1)c1ccccc1,outcome,[1],inactive
same,outcome,[2],inactive
same,outcome,[3],inactive
same,outcome,[4],inactive
same,outcome,[5],inactive
same,outcome,[6],inactive
same,outcome,[7],inactive
